Screening results deposited in PubChem BioAssay by National Center for Advancing Translational Sciences (NCATS).
The list is not random: actives were taken first. Their share in the collection is about 2.1%.
aSyn rescue: qHTS of alpha-syn Inhibitors; Yeast expressing alpha-synuclein, growth rescue, BacTiter-Glo, 24 h; Potency, µM (highest dose often 46.1 µM), actives largely listed as activators; 0.14% of 370,000 active; AID 652106, 2013; note: nearly all actives have a fitted effect of over 65% in size
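Galactose-induced alpha-syn yeast (OD600=0.02, raffinose-pregrown) + pinned cpd, 24 hr, 30 deg C; growth by BacTiter-Glo luminescence. Growth restoration scores as activation.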
Abeta yeast res: qHTS for compounds that reverse cellular toxicity of Amyloid beta (A-beta) peptide in yeast: Primary Screen. yeast expressing A-beta42, growth rescue, OD600, 48 h; response scale: 0% DMSO, 100% iron-clioquinol control. AID 1347071, 2019. Potency, µM (doses to about 46.1 µM), usual class: activators. 0.063% of 410,000 active; note: nearly all actives have a fitted effect of over 55% in size
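Yeast A-beta toxicity model in growth medium with pinned compounds, 48 h at 30 C; growth read as absorbance at 600 nm. Normalized to FeCl3/clioquinol equimolar mix (positive) and DMSO (negative).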
FUS suppressor: qHTS for Suppressors of FUS Proteinopathy: Primary screen using FUS-linked yeast assay | AID 1347120, 2019 | S. cerevisiae FUS-expressing, growth rescue, OD600, 24 h | Potency, µM (titrated, usually from 76.6 µM), usual class: activators | 0.24% of 390,000 active; note: nearly all actives have a fitted effect of over 55% in size
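Read-out: OD at 600 nm after 24hr at 30C, reporting rescue of FUS-induced yeast toxicity. Cells at OD 0.005 in galactose (2%) minimal medium; compounds tested in a dilution series; CP55940 titration from 92uM final as control.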
TDP43 rescue: qHTS of TDP-43 Inhibitors | TDP-43 expressing yeast growth rescue, BacTiter-Glo, 24 h | Potency, µM (top dose mostly 46.1 µM), actives largely listed as activators | 1.8% of 410,000 active | AID 652104, 2013; note: nearly all actives have a fitted effect of over 50% in size
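Luminescence from BacTiter-Glo reports growth of TDP-43-expressing yeast after 24 hr at 30 deg C with compound. Cells were raffinose-pregrown to mid-log, then seeded in galactose medium at OD600=0.02.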
A number is an active result; [ ] = remark or other dose. Calls come from the whole dose curve; as a rule, active = well fitted curve in the direction sought with a large enough effect; inconclusive = small, poorly fitted or top-dose-only effect, or another doubt; inactive = no such curve, though single readings can be large; an effect the other way counts as inactive or inconclusive.

`Cc1ccc(C)n1-c1ccc(C(=O)N2CCOCC2)cc1` gave aSyn rescue inactive, Abeta yeast res inactive, FUS suppressor 35µM and TDP43 rescue inactive.
For CC(=O)Nc1ccc(N/C=C/C(=O)c2ccccc2)cc1 the results were aSyn rescue inactive, Abeta yeast res inactive, FUS suppressor inactive and TDP43 rescue 13µM.
For Cc1cccc(N2CCN(C(=O)c3ccccn3)CC2C)c1 (stereo unspecified) the results were aSyn rescue inactive, Abeta yeast res inactive and FUS suppressor inactive.
Screening Nc1c(-c2ccccc2)c(CSc2nc3ccccc3[nH]2)nn1-c1cccc(Cl)c1 returned aSyn rescue inactive, Abeta yeast res inactive, FUS suppressor inactive and TDP43 rescue inconclusive.
COc1ccc(-c2nn(-c3ccc(C)cc3)c3c2cnc2ccc(C)cc23)cc1OC was read as Abeta yeast res inactive, FUS suppressor inactive and TDP43 rescue inactive.
Screening CCOc1ccc(-n2ccnc2SCC(=O)Nc2ccc3c(c2)OCO3)cc1 returned Abeta yeast res inactive, FUS suppressor inactive and TDP43 rescue inconclusive.
COC(=O)c1sccc1NC(=O)Nc1ccc(C)c(C)c1 was read as aSyn rescue inactive, Abeta yeast res inactive, FUS suppressor inactive and TDP43 rescue 13µM.
For Cc1ccc(NC(=S)c2ccncc2)cc1 the results were aSyn rescue inactive, FUS suppressor inactive and TDP43 rescue inactive.
`CC(C)(C)OC(=O)C[C@H]1C/C=C\C[C@H](CC(=O)N[C@H](CO)Cc2ccccc2)C(=O)N2CCC[C@@H]2COC1=O` gave aSyn rescue inactive, Abeta yeast res inactive, FUS suppressor inactive and TDP43 rescue inactive.
O=C(O)c1cc(-c2ccccc2Cl)n(-c2cccc(Cl)c2)n1 was read as aSyn rescue inactive, Abeta yeast res inactive, FUS suppressor inactive and TDP43 rescue inactive.
`CC(C)n1nc(C(=O)NC2CCCCCC2)c2ccccc2c1=O` gave aSyn rescue inactive, Abeta yeast res inactive, FUS suppressor inactive and TDP43 rescue 22µM.
For Clc1ccccc1-c1ccc2ncnc(NCc3ccc4c(c3)OCO4)c2c1 the results were Abeta yeast res inactive and FUS suppressor inactive.
For O=C1/C(=C/c2cccc([N+](=O)[O-])c2)CCc2ccccc21 the results were aSyn rescue inactive, Abeta yeast res inactive and TDP43 rescue 22µM.
`CCn1c(-c2csc3ccccc23)n[nH]c1=S` gave aSyn rescue inactive, Abeta yeast res inactive and TDP43 rescue 22µM.
Screening Nc1c(C(=O)N/N=C/c2ccc([N+](=O)[O-])cc2)cnn1-c1ccccc1 returned aSyn rescue inactive, Abeta yeast res inactive, FUS suppressor inactive and TDP43 rescue inactive.
S=c1nc(-c2cc(Cl)ccc2Cl)[nH][nH]1 was read as aSyn rescue inactive, Abeta yeast res 18µM, FUS suppressor inactive and TDP43 rescue inconclusive.
Screening CC1=NN(C(=O)c2ccc(Cn3nc(C)c([N+](=O)[O-])c3C)o2)C(O)(C(F)(F)F)C1 (stereo unspecified) returned aSyn rescue inactive, Abeta yeast res inactive and TDP43 rescue inactive.
`CCNC(=O)c1cc2c(c(-c3cccc(-c4ccccc4F)c3)n1)[C@@H](CCO)N(C(=O)CC1CC1)C2` gave aSyn rescue inactive, Abeta yeast res inactive, FUS suppressor 18µM and TDP43 rescue inconclusive.
Screening CCn1c(COc2cccc(C)c2)nnc1SCC(=O)Nc1cccc(C(=O)OC)c1 returned aSyn rescue inactive, Abeta yeast res inactive, FUS suppressor inactive and TDP43 rescue 20µM.
COc1ccc(S(=O)(=O)N2CN(Cc3ccco3)c3nc4ccccc4nc32)cc1 was read as aSyn rescue inactive, Abeta yeast res inactive, FUS suppressor 5.6µM and TDP43 rescue inactive.
COc1ccc(N2CCN(C(=O)COc3cccc4ccccc34)CC2)cc1 was read as aSyn rescue inactive, Abeta yeast res inactive and TDP43 rescue 13µM.
Screening O=CNc1cc(-c2ccccc2)cn2c(-c3ccc(F)c(Cl)c3)cnc12 returned aSyn rescue inactive, Abeta yeast res inactive, FUS suppressor inactive and TDP43 rescue inconclusive.
`CC(C)(C)n1nc2c(c1NC(=O)c1ccc(S(=O)(=O)N3CCCC3)cc1)CSC2` gave aSyn rescue inactive, Abeta yeast res inactive, FUS suppressor 16µM and TDP43 rescue inactive.
COc1ccc(C(C)(C)C)cc1NS(=O)(=O)c1cccc2cccnc12 was read as aSyn rescue inactive, Abeta yeast res inactive, FUS suppressor inconclusive and TDP43 rescue inactive.
For CCCn1nc(C(=O)NNC(=O)c2ccc(C)c(C)c2)c2ccccc2c1=O the results were aSyn rescue inactive, Abeta yeast res inactive and TDP43 rescue inactive.
For O=C(Nc1ccno1)Nc1ccc(Cl)cc1Cl the results were aSyn rescue inactive, Abeta yeast res inactive, FUS suppressor inactive and TDP43 rescue 14µM.
COCCN(C(=O)C1CCCO1)c1c(N)n(CC(C)C)c(=O)[nH]c1=O (stereo unspecified) was read as aSyn rescue inactive[1.84 µM], Abeta yeast res inactive, FUS suppressor inactive and TDP43 rescue inactive.
Screening CCOC(=O)N/N=C/c1c(C)nn(-c2cccc(C(F)(F)F)c2)c1Cl returned aSyn rescue inactive, Abeta yeast res inconclusive, FUS suppressor inactive and TDP43 rescue 13µM.
Screening O=C(CN1CCSc2ccccc21)N1CCCCC1 returned aSyn rescue inactive, Abeta yeast res inactive, FUS suppressor inactive and TDP43 rescue inactive.
c1ccc(-c2cnc(CSc3ncnc4sccc34)o2)cc1 was read as aSyn rescue inactive, Abeta yeast res inactive, FUS suppressor inactive and TDP43 rescue 22.4µM.
For N#Cc1c(-c2ccccc2)nc2n(c1=O)CCS2 the results were aSyn rescue inactive, Abeta yeast res inactive, FUS suppressor inactive and TDP43 rescue 35µM.
Screening CCOc1cc(/C=C2\C(=O)ON=C2c2ccccc2)ccc1OC returned aSyn rescue inactive, Abeta yeast res inactive, FUS suppressor inactive and TDP43 rescue 13µM.
C(=C/c1nccc2c1[nH]c1ccccc12)/c1ccc2c(c1)OCO2 was read as aSyn rescue inactive, Abeta yeast res inactive, FUS suppressor inactive and TDP43 rescue 10µM.
`COc1cccc(C=O)c1OCCN1C(=O)c2ccccc2C1=O` gave aSyn rescue inactive, Abeta yeast res inactive, FUS suppressor inactive and TDP43 rescue inactive.
`CCCSc1nc2c(c(=O)[nH]c(=O)n2C)n1Cc1ccc(C)cc1` gave aSyn rescue inactive, Abeta yeast res inactive, FUS suppressor inactive and TDP43 rescue inactive.
For CCN(CC)c1ccc2cc(-c3nnc(-c4ccncc4)o3)c(=O)oc2c1 the results were aSyn rescue inactive, Abeta yeast res inactive, FUS suppressor inactive and TDP43 rescue inactive.
`COc1ccccc1CCNC(=O)C(=O)NCC(c1cccs1)S(=O)(=O)c1ccc(F)cc1` (stereo unspecified) gave Abeta yeast res inactive, FUS suppressor inactive and TDP43 rescue inactive.
Screening COC(=O)C1=C2c3[nH]c4ccccc4c3CCN2C(=O)CC1 returned aSyn rescue inactive, Abeta yeast res inactive, FUS suppressor inactive and TDP43 rescue 10µM.
